Assay results: PubChem BioAssay (NCI)
The panel holds about 79,000 compounds, 15% with a hit somewhere; the sample as a whole holds those more often. Unmarked numbers belong to inactive results. Activity calls are given as the source filed them. Cut-off read from the data, not from the text of the source: active = growth inhibition above about 70%; inactive = the rest.

Key:
[1] = NCI Yeast Anticancer Drug Screen. Data for the rad50 strain (AID 155);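 note: 0% = growth of vehicle-only cultures of the same strain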; conditions: S. cerevisiae rad50 strain growth inhibition, active compounds read high
How it was run: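 Cells are treated with compound, grown, and their growth is then scored against vehicle-only cultures of the same repair-deficient yeast strain.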

[2] = NCI Yeast Anticancer Drug Screen. Data for the mec2-1 strain (AID 157); conditions: S. cerevisiae mec2-1 strain, active compounds read high
How it was run: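 Compounds were applied to mec2-1 yeast cells. Their growth was then compared with that of vehicle-treated cultures to give growth inhibition.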

[3] = NCI Yeast Anticancer Drug Screen. Data for the sgs1 mgt1 strain (AID 161);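 note: 0% = growth of cultures given vehicle only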; conditions: S. cerevisiae sgs1 mgt1 strain, active compounds read high
How it was run: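 This yeast growth screen uses a strain with defined DNA-repair lesions; compound-treated growth is compared with vehicle-treated growth.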

[4] = NCI Yeast Anticancer Drug Screen. Data for the cln2 rad14 strain (AID 165);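 note: 0% = growth equal to vehicle treated cultures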; conditions: S. cerevisiae cln2 rad14 strain, active compounds read high
How it was run: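 Strain: cln2 rad14 yeast, altered in cell cycle control and DNA damage repair. Read-out: growth inhibition vs vehicle.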

[5] = NCI Yeast Anticancer Drug Screen. Data for the bub3 strain (AID 167); conditions: S. cerevisiae bub3 mutant strain, active compounds read high
How it was run: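 Part of a panel of yeast mutants defective in DNA damage repair or cell cycle regulation. Each strain is grown with compound, and inhibition is calculated relative to solvent-treated cultures.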

[6] = NCI Yeast Anticancer Drug Screen. Data for the mlh1 rad18 strain (AID 175); conditions: S. cerevisiae mlh1 rad18 strain growth inhibition, active compounds read high
How it was run: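 A repair-deficient yeast strain is exposed to test compound, and growth is scored relative to vehicle-treated controls.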

[7] = at 5.0 µM (retest, dose inferred, filed as 0.5)
[8] = at 50.0 µM (retest, dose inferred, filed as 5.0)

Structure (SMILES)	growth inhibition [1, 7]	growth inhibition [1, 8]	growth inhibition ([1]; at 50.0 µM)	growth inhibition [2, 7]	growth inhibition [2, 8]	growth inhibition ([2]; at 50.0 µM)	growth inhibition [3, 7]	growth inhibition [3, 8]	growth inhibition ([3]; at 50.0 µM)	growth inhibition [4, 7]	growth inhibition [4, 8]	growth inhibition ([4]; at 50.0 µM)	growth inhibition [5, 7]	growth inhibition [5, 8]	growth inhibition ([5]; at 50.0 µM)	growth inhibition [6, 7]	growth inhibition [6, 8]	growth inhibition ([6]; at 50.0 µM)
CCS(=O)(=O)/C=C/c1ccncc1	-3%	11%	24.7%	3%	-1%	27.9%	-2%	12%	6.4%	1%	12%	5.85%	-2%	2%	7.9%	11%	11%	20.3%
Cc1ccc(OCC2CO2)c(Br)c1 (configuration not stated)	11%	66%	78.2% (active)	1%	19%	5.95%	15%	71% (active)	49.6%	4%	15%	-44.6%	-1%	1%	-13.2%	17%	84% (active)	24.1%
Cc1cc(/C=N/Nc2ccc3cccc(O)c3n2)c(O)c2ncccc12	40%	98% (active)	99.1% (active)	41%	98% (active)	99% (active)	51%	99% (active)	99.1% (active)	21%	99% (active)	98.7% (active)	17%	99% (active)	99.2% (active)	58%	98% (active)	97% (active)
CSCCC(NC(=O)C(CCSC)NS(=O)(=O)Cc1ccccc1)C(=O)O (configuration not stated)	-6%	-4%	98.9% (active)	-4%	-3%	99.6% (active)	-6%	-6%	48.5%	-2%	-12%	98.7% (active)	-4%	-3%	99.2% (active)	-4%	-5%	99.2% (active)
O=c1cc(-c2cccc(OCc3ccccc3)c2)[nH]c2cc3c(cc12)OCO3	19%	6%	21.3%	16%	12%	-21.4%	21%	16%	17.1%	0%	11%	5.75%	14%	6%	19.9%	22%	10%	-51.5%
CCCCCCCCCCCC(=O)N(CCCCCCCCC)CC(O)C(O)C(OC1OC(CO)C(O)C(O)C1O)C(O)CO (configuration not stated)	0%	97% (active)	82.5% (active)	-2%	95% (active)	85% (active)	-36%	96% (active)	85.7% (active)	-17%	91% (active)	66.5%	6%	96% (active)	86.3% (active)	1%	97% (active)	62%
CN(C)c1ncnc2c1ncn2C	29%	61%	70.8% (active)	15%	81% (active)	61.4%	16%	53%	59.1%	-1%	38%	17.4%	20%	98% (active)	38.7%	26%	72% (active)	61.4%
Fc1cccc(CSc2ncnc3c2ncn3C2CCCS2)c1 (configuration not stated)	4%	70% (active)	84.9% (active)	1%	87% (active)	90% (active)	6%	92% (active)	93.3% (active)	26%	87% (active)	82% (active)	1%	82% (active)	90% (active)	3%	88% (active)	92.5% (active)
O=C(CSc1nnc(-c2ccc(N=Cc3ccc(Cl)cc3)cc2)o1)Nc1ccccc1Cl	22%	57%	54.8%	-10%	44%	-11.8%	7%	40%	6.25%	14%	28%	-54.5%	-1%	20%	-11.8%	2%	58%	20.4%
